Drawing on PMC7862700, “An all-to-all approach to the identification of sequence-specific readers for epigenetic DNA modifications on cytosine”, this text covers binding signal for 8 sequences.

Common to all, as to test: DAPPL (digital affinity profiling via proximity ligation, sequencing); 10 mM Tris-HCl pH 7.5, 50 mM NaCl, 1 mM DTT, 4% glycerol, room temperature, 30 min; GST-TFs on glutathione beads, 16-mer random dsDNA library, 0.1% formaldehyde crosslink after washing; high values mean tight binding
Conditions in all cases: protein: recombinant; tags: N-terminal GST; dsDNA, one strand shown

One assay addresses T1, FLI1 (Homo sapiens, UniProt Q01543 1-452).
T1 sequence: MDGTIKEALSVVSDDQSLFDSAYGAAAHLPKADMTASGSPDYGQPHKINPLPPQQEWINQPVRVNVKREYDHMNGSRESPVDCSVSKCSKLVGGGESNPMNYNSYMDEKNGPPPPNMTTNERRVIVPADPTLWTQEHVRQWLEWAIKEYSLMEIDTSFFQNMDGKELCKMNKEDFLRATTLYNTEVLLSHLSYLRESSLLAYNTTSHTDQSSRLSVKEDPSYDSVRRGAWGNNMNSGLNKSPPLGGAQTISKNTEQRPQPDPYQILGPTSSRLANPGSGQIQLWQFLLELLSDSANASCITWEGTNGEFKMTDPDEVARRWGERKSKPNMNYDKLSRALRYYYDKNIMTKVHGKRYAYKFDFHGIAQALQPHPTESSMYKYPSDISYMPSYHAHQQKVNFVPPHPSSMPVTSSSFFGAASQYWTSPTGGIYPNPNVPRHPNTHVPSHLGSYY
Put shortly:
(§1)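 Pools of DNA-barcoded human transcription factors, expressed in yeast as GST fusions on glutathione beads and combined with a tag-only sample, were incubated with 200 nmole of a 16-mer random double-stranded DNA library. Incubation took 30 min at room temperature in Tris/NaCl/DTT/glycerol buffer and was followed by washing, 0.1% formaldehyde crosslinking, proximity ligation (BsaI/T4 ligase, 1 h, 37 °C), PCR amplification and sequencing on an Illumina NextSeq500. Binding signal is the ratio of a hexamer's read frequency for a factor to its frequency for the tag-only sample.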

For the next assay, the target named is T2, ELK1 (Homo sapiens, UniProt P19419 1-428).
T2 sequence: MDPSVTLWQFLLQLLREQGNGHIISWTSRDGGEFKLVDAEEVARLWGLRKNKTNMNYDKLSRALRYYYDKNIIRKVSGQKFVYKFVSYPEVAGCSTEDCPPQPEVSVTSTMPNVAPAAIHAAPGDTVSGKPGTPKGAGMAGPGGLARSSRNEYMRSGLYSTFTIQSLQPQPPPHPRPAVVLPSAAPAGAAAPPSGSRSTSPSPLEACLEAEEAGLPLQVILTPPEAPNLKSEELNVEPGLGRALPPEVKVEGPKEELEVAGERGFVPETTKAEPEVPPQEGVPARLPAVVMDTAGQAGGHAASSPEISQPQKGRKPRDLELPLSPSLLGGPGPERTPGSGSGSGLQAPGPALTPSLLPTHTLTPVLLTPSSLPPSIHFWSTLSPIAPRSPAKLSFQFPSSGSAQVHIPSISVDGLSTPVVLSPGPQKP
An outline of the steps:
as §1

The target in another assay is T3, GABPA (Homo sapiens, UniProt Q06546 1-454).
T3 sequence: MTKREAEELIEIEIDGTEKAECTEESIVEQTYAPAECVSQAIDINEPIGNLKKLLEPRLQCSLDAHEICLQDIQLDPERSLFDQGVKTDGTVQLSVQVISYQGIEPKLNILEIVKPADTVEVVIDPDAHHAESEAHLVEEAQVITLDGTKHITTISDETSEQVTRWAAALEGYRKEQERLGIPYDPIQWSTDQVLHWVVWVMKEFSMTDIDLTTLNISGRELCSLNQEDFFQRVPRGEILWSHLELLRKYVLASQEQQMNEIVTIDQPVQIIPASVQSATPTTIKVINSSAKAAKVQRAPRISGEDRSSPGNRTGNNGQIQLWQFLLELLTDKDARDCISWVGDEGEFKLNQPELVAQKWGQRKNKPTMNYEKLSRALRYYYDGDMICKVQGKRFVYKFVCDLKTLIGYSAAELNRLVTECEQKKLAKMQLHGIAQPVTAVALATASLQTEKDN
Put shortly: as §1

A further assay concerns the target T4, ERG (Homo sapiens, UniProt P11308 1-479).
T4 sequence: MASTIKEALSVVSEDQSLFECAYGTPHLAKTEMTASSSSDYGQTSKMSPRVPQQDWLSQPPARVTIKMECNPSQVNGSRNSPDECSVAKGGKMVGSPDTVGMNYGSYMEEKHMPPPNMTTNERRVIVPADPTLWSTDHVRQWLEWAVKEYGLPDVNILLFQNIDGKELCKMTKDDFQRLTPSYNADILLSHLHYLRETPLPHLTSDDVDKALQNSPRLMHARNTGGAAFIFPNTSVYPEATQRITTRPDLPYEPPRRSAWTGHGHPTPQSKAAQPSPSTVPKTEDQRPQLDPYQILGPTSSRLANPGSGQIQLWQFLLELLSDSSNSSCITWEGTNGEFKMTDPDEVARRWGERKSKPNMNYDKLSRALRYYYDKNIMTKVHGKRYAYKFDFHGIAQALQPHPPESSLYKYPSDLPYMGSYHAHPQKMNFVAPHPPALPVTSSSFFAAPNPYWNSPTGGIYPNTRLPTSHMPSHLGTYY
An outline of the steps: as §1

The next assay has as its target ELF1 (Homo sapiens, UniProt P32519 1-619). Put shortly:
as §1

A further assay concerns the target T5, EHF (Homo sapiens, UniProt Q9NZC4 1-300).
T5 sequence: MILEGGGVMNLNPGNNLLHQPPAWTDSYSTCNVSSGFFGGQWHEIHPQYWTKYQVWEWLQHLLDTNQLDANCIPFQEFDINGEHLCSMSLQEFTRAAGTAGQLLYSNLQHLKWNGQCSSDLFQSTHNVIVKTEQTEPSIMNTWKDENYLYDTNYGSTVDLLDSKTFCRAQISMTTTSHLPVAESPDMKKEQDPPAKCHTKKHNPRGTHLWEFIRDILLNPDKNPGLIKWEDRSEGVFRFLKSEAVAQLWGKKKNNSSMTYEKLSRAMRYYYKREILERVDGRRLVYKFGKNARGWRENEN
An outline of the steps:
as §1

The target of a further assay is SPI1 (Homo sapiens, UniProt P17947 1-270). Put shortly: as §1
The next assay addresses SPIB (Homo sapiens, UniProt Q01892 1-262). An outline of the steps:
as §1

Another assay has as its target T6, ELK3 (Homo sapiens, UniProt P41970 1-407).
T6 sequence: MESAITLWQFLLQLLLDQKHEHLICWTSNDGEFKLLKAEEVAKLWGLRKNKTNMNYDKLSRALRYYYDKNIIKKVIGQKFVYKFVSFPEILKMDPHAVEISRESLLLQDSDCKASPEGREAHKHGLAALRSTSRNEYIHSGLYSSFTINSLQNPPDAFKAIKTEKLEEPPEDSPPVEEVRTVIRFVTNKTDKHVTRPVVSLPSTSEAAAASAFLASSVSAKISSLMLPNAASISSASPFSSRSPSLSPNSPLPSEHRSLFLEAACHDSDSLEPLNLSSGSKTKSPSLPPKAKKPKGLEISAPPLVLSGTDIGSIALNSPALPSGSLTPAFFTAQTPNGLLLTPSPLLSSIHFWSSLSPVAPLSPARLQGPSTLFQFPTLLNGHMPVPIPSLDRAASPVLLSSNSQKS
An outline of the steps:
as §1

ELF1, sequence (P32519 whole entry): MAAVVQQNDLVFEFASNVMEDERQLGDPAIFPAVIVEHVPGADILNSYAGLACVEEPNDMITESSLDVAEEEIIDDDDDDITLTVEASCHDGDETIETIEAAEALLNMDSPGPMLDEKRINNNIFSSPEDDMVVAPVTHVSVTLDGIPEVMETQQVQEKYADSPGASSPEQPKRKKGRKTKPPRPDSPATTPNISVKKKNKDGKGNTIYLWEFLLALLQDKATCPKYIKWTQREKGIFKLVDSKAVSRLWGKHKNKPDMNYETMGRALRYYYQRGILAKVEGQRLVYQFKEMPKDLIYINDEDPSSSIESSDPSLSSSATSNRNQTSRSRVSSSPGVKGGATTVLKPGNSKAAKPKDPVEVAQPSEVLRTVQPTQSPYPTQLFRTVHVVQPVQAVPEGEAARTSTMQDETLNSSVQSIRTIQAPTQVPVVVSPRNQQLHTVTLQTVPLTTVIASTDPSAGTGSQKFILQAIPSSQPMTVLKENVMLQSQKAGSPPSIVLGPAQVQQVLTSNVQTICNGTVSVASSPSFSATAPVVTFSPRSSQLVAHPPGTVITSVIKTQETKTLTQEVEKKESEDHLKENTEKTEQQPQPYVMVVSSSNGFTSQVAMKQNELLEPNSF
SPIB, sequence (Q01892 whole entry): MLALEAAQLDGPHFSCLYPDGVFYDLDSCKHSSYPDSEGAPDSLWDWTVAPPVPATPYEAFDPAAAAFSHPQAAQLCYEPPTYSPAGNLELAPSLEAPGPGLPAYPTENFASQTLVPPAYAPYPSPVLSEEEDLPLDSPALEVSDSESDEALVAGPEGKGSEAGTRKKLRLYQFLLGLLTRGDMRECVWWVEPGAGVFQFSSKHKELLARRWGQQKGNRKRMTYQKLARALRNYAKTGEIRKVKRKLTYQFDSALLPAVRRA

For the sequence ATGAGC, the binding signal in the assay with FLI1 is 1.11 fold enrichment (6-mer frequency, TF over GST control); with ELK1, 1.27 fold enrichment (6-mer frequency, TF over GST control); in the assay with GABPA, 1.33 fold enrichment (6-mer frequency, TF over GST control); in the assay with ERG, 1.2 fold enrichment (6-mer frequency, TF over GST control); in the assay with ELF1, 1.24 fold enrichment (6-mer frequency, TF over GST control); with EHF it was 1.18 fold enrichment (6-mer frequency, TF over GST control). Also, the binding signal is 1.13 fold enrichment (6-mer frequency, TF over GST control) in the assay with SPI1; 1.24 fold enrichment (6-mer frequency, TF over GST control) with SPIB; 1.19 fold enrichment (6-mer frequency, TF over GST control) in the assay with ELK3.

As to ATCCCC, the binding signal with FLI1 was 1.47 fold enrichment (6-mer frequency, TF over GST control); in the assay with ELK1, 1.46 fold enrichment (6-mer frequency, TF over GST control); in the assay with GABPA it was 1.35 fold enrichment (6-mer frequency, TF over GST control); with ERG it was 1.52 fold enrichment (6-mer frequency, TF over GST control); with ELF1, 1.5 fold enrichment (6-mer frequency, TF over GST control); in the assay with EHF it was 1.46 fold enrichment (6-mer frequency, TF over GST control). The binding signal in the assay with SPI1 was 1.39 fold enrichment (6-mer frequency, TF over GST control); with SPIB, 1.39 fold enrichment (6-mer frequency, TF over GST control); in the assay with ELK3, 1.2 fold enrichment (6-mer frequency, TF over GST control).

As to CTTAGC, the binding signal was 1.22 fold enrichment (6-mer frequency, TF over GST control) in the assay with FLI1; 1.17 fold enrichment (6-mer frequency, TF over GST control) in the assay with ELK1; 1.26 fold enrichment (6-mer frequency, TF over GST control) in the assay with GABPA; 1.22 fold enrichment (6-mer frequency, TF over GST control) with ERG; 1.22 fold enrichment (6-mer frequency, TF over GST control) with ELF1; 1.25 fold enrichment (6-mer frequency, TF over GST control) with EHF. Besides, the binding signal in the assay with SPI1 is 1.21 fold enrichment (6-mer frequency, TF over GST control); in the assay with SPIB, 1.21 fold enrichment (6-mer frequency, TF over GST control); with ELK3, 1.22 fold enrichment (6-mer frequency, TF over GST control).

As for ATTAAA, the binding signal in the assay with FLI1 was 1.14 fold enrichment (6-mer frequency, TF over GST control); with ELK1 it was 1.1 fold enrichment (6-mer frequency, TF over GST control); in the assay with GABPA, 1.16 fold enrichment (6-mer frequency, TF over GST control); in the assay with ERG, 1.09 fold enrichment (6-mer frequency, TF over GST control); in the assay with ELF1, 1.2 fold enrichment (6-mer frequency, TF over GST control); in the assay with EHF it was 1.14 fold enrichment (6-mer frequency, TF over GST control). Also, the binding signal in the assay with SPI1 is 1.13 fold enrichment (6-mer frequency, TF over GST control); with SPIB, 1.19 fold enrichment (6-mer frequency, TF over GST control); in the assay with ELK3, 1.16 fold enrichment (6-mer frequency, TF over GST control).

Turning to TATTGG, the binding signal is 1.12 fold enrichment (6-mer frequency, TF over GST control) with FLI1; 1.14 fold enrichment (6-mer frequency, TF over GST control) in the assay with ELK1; 1.22 fold enrichment (6-mer frequency, TF over GST control) in the assay with GABPA; 1.15 fold enrichment (6-mer frequency, TF over GST control) in the assay with ERG; 1.22 fold enrichment (6-mer frequency, TF over GST control) in the assay with ELF1; 1.26 fold enrichment (6-mer frequency, TF over GST control) with EHF. Moreover, the binding signal was 1.06 fold enrichment (6-mer frequency, TF over GST control) with SPI1; 1.24 fold enrichment (6-mer frequency, TF over GST control) in the assay with SPIB; 1.07 fold enrichment (6-mer frequency, TF over GST control) in the assay with ELK3.

Regarding TGACTT, the binding signal with FLI1 was 1.38 fold enrichment (6-mer frequency, TF over GST control); in the assay with ELK1 it was 1.5 fold enrichment (6-mer frequency, TF over GST control); with GABPA, 1.38 fold enrichment (6-mer frequency, TF over GST control); in the assay with ERG it was 1.53 fold enrichment (6-mer frequency, TF over GST control); with ELF1 it was 1.44 fold enrichment (6-mer frequency, TF over GST control); with EHF, 1.43 fold enrichment (6-mer frequency, TF over GST control). In addition, the binding signal is 1.68 fold enrichment (6-mer frequency, TF over GST control) with SPI1; 1.52 fold enrichment (6-mer frequency, TF over GST control) with SPIB; 1.27 fold enrichment (6-mer frequency, TF over GST control) with ELK3.

In the case of TTTTCA, the binding signal with FLI1 is 1.12 fold enrichment (6-mer frequency, TF over GST control); with ELK1, 1.19 fold enrichment (6-mer frequency, TF over GST control); in the assay with GABPA, 1.3 fold enrichment (6-mer frequency, TF over GST control); with ERG, 1.17 fold enrichment (6-mer frequency, TF over GST control); with ELF1, 1.18 fold enrichment (6-mer frequency, TF over GST control); in the assay with EHF, 1.22 fold enrichment (6-mer frequency, TF over GST control). The binding signal with SPI1 is 1.29 fold enrichment (6-mer frequency, TF over GST control); with SPIB, 1.27 fold enrichment (6-mer frequency, TF over GST control); with ELK3 it was 1.09 fold enrichment (6-mer frequency, TF over GST control).

Regarding AATGCC, the binding signal with FLI1 was 1.06 fold enrichment (6-mer frequency, TF over GST control); with ELK1 it was 1.19 fold enrichment (6-mer frequency, TF over GST control); with GABPA it was 1.17 fold enrichment (6-mer frequency, TF over GST control); in the assay with ERG it was 1.18 fold enrichment (6-mer frequency, TF over GST control); in the assay with ELF1, 1.13 fold enrichment (6-mer frequency, TF over GST control); with EHF, 1.18 fold enrichment (6-mer frequency, TF over GST control). Besides, the binding signal with SPI1 is 1.06 fold enrichment (6-mer frequency, TF over GST control); with SPIB, 1.17 fold enrichment (6-mer frequency, TF over GST control); in the assay with ELK3, 1.08 fold enrichment (6-mer frequency, TF over GST control).
